Growth data for 40 molecules are collected here from PubChem BioAssay (NCI).

About 83,000 compounds went through this panel and 20% of them were active in at least one assay; those are over-represented in the sample as a whole.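 48-hour exposure, single concentration, 96-well plates; percent growth endpoint where 0 means no net growth. Active: below 10.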 A number with no mark means an inactive call. Active and inactive are the calls of the source.

For this test, the system named is LOX IMVI melanoma. Description: NCI-60 one-dose screen, 48 h (100 = growth as untreated, 0 = no growth, -100 = all killed). To be noted: 10 µM unless noted. As to the method: Growth inhibition of the LOX IMVI human tumor cell line is measured as a screen for anti-cancer activity. Cells are grown in 96 well plates and exposed to the test compound for 48 hours. Compounds are tested at a single concentration, which is 10^-5 M for most compounds. The reported endpoint is percent growth (GI% or GIPRCNT), where numbers from 0 - 100% represent growth inhibition, and numbers from -100% - 0 represent cell death. For example, a value of 40 represents 60% growth inhibition. A value of 0 means no net growth occurred over the course of the experiment. A value of -40 indicates 40% of cells at the beginning of the experiment died by the end of the experiment. A value of -100 means all cells are dead at the end of the experiment.
NCI-60 Human Tumor Cell Lines Screen was performed using the standard one-dose NCI protocol, which is described in more detail at https://dtp.cancer.gov/discovery_development/nci-60/default.htm.
Compounds with GIPRCNT values below 10 were considered active. Activity score was based on GIPRCNT using the following formula: […]
Score is 0 for GIPRCNT values of 100 or above, 50 for GIPRCNT values of 0, and 100 for GIPRCNT values of -100.
Take `Cc1ccc(S(=O)(=O)NNC(=O)/C(=C\c2ccc(Cl)cc2)c2nc3ccccc3s2)cc1`: the growth is 90.5%.
For `CCOC(=O)c1cc(C(=O)c2ccc(OC)c(OC)c2)n2ccc(/C=C/c3cc[n+](CC(=O)c4ccc(OC)c(OC)c4)cc3)cc12` the value was 87.7%; for `CC1=CCC(OC(=O)C(C)(O)CCC(O)(C(=O)OC2(C)C=CC(O)(C(C)C)CC2)C(C)C)(C(C)C)CC1` (stereo not given), 101%.
For `O=C(CCN1CCCC1)Nc1ccc2c(NCCc3ccccc3)c3ccccc3nc2c1` the value was -68% (active); for `O=C1c2cccc3c(-c4ccc5c(c4)ncn5C4CCCCC4)ccc(c23)C(=O)N1c1nc2ccccc2s1`, 84.8%.
For `O=S(=O)(NCCNc1nccc(-c2c(-c3cccc(O)c3)nc3occn23)n1)c1ccc(Cl)cc1` the value was 72.3%; for `O=S(=O)(NCCNc1nccc(-c2c(-c3cccc(O)c3)nc3occn23)n1)c1ccccc1`, 53.7%.
For the molecule `CN1CCN(c2ccc(NC3=C(Cl)C(=O)c4ncccc4C3=O)cc2C(F)(F)F)CC1`, the growth was -56.2% (active).
For `O=c1[nH]nc(-c2ccccc2)c2sc3ncc(-c4ccc(Br)cc4)n3c12` the value was 36.9%.
For `C=C(CBr)[C@@H]1CC[C@]2(COC(C)=O)CC[C@]3(C)[C@H](CC[C@@H]4[C@@]5(C)CCCNC(C)(C)[C@@H]5CC[C@]43C)[C@@H]12` the value was 23.5%.
For `Cc1c(C(=O)NCCC(=O)NO)sc2ncnc(Nc3ccc(F)c(Cl)c3)c12` the value was 98.8%.
For `N#C/C(=C\c1ccc(Cl)cc1)n1nnc2cc(F)c(F)cc21`, the growth was -63.5% (active).
For `COc1cc(C2=C(c3cn(C)c4ccccc34)COC2=O)cc(OC)c1OC` the value was 2.86% (active).
For `C#CCNC(=O)c1cccc2c1cc(C)n2-c1nc2c(c(NCc3ccccc3)n1)CCCC2` the value was -86.6% (active); for `COc1cc2oc(-c3cccc(C(=O)Nc4ccc(Cl)cc4)c3)cc(=O)c2c(O)c1OC`, 69.8%; for `O=S(=O)(Nc1ccc(-n2cnc3cc(-c4ccc(O)cc4)ccc32)cc1)c1ccccc1`, 81%.
For `Cc1ccc(NC(=O)c2cc(-c3nc4ccccc4s3)c(=O)n(NS(=O)(=O)c3ccc(Cl)cc3)c2N)cc1` the value was 102%.
For `COc1cc(/C=C2\COc3ccc(-c4ccccc4)cc3C2=O)cc(OC)c1`, the growth is 71.9%.
`[O-][n+]1c(Cl)cc(Cl)c2ccccc21`: the growth is 97.4%.
For `O=S(=O)(NCCCNc1nccc(-c2c(-c3cccc(O)c3)nc3occn23)n1)c1ccc(Cl)cc1` the value was 44.4%; for `N#Cc1c(-c2cccc([N+](=O)[O-])c2)nc(SCC(=O)c2ccc(Cl)cc2)[nH]c1=O`, 96%; for `COC(=O)C(CC=O)C(=O)C(=O)Nc1cccc(C(F)(F)F)c1` (stereo not given), 85.9%.
On to `O=C(CSc1nc2sc3c(c2c(=O)n1-c1ccc(Cl)cc1)CCCC3)Nc1nc(-c2cccc(Br)c2)cs1`, for which the growth was 84.3%.
Take `CCCC/C=N/NC(=S)NCc1ccccc1`: the growth was 97.3%.
For `COc1ccc(/C=C2\COc3ccc(-c4ccccc4)cc3C2=O)c(OC)c1` the value was 79%; for `CCCCCCCC(=O)OCC/C=C/C1OC1C1OC(=O)/C=C\C=C\C(=O)N(C(C)=O)C(=O)/C=C(/C)CCC2OC2C1OC(=O)NC(C)=O` (stereo not given), 54%; for `CCOc1ccc(/C=N/Nc2cc(C)nc3ccc(Br)cc23)cc1`, 84.4%.
For `NCCCCCCNc1cc(-c2cccc(OC(F)(F)F)c2)nc2ccc(N3CCCC3)cc12` the value was -93.6% (active); for `O=S(=O)(NCCCNc1nccc(-c2c(-c3cccc(F)c3)nc3sccn23)n1)c1cccc2ccccc12`, 20.9%.
For `CC(C)(C)[Si](C)(C)OC1[C@@H](O[Si](C)(C)C(C)(C)C)[C@@H](CNC(=O)NC(=O)CCl)O[C@H]1n1cnc2c(NC(=O)Nc3ccccc3)ncnc21` (stereo not given in full) the value was -88.1% (active); for `N#CC1=C(N)Oc2c(ccc3ccccc23)C1c1ccccc1Cl` (stereo not given), 27.3%.
As for `COc1cc(/C=C/c2cc(O)c(C(C)=O)c(O)c2)cc2c1O[C@]1(C)CC[C@@H](O)C(C)(C)[C@H]1C2`, the growth is 35.1%.
Turning to `C=C(C)[C@@H]1CC[C@]2(C(=O)N3CCN(C)CC3)CC[C@]3(C)[C@H](CC[C@@H]4[C@@]5(C)CC[C@H](O)C(C)(C)[C@@H]5CC[C@]43C)[C@@H]12`, the growth was -80.9% (active).
For `N#Cc1c(NC(=O)NCc2ccccc2)sc2c1CCCC2` the value was 24%; for `CC(=O)[C@@H]1CC[C@]2(CO)CC[C@]3(C)[C@H](CC[C@@H]4[C@@]5(C)CCCNC(C)(C)[C@@H]5CC[C@]43C)[C@@H]12`, 95.6%; for `CCOC(=O)C1=C(C)NC(SCc2cc(=O)oc3ccc(F)cc23)=N[C@@H]1c1cccc2ccccc12`, 99.9%.
For `C=C(C)[C@@H]1CC[C@]2(C(=O)N3CCN(C)CC3)CC[C@]3(C)[C@H](CC[C@@H]4[C@@]5(C)C/C(=C/c6cccnc6)C(=O)C(C)(C)[C@@H]5CC[C@]43C)[C@@H]12` the value was 78.7%; for `O=C(/C=C(O)/C=C/c1ccc(SC(F)(F)F)cc1)/C=C/c1ccc(SC(F)(F)F)cc1`, 72%.
On to `CC(C)c1ccc(Nc2ccc3c(OCCCN4CCN(C)CC4)cccc3n2)cc1`, for which the growth is -70.7% (active).
For `COc1cc(/C=C\c2cc(OC)c(OC)c(OC)c2)cc(NC(=O)/C=C/c2cc(OC)c(OC)c(OC)c2)c1OC` the value was 35.5%.
